# From paper PMC7862700, “An all-to-all approach to the identification of sequence-specific readers for epigenetic DNA modifications on cytosine”
# How the values were obtained:
# Assay in all cases: DAPPL (digital affinity profiling via proximity ligation, sequencing); 10 mM Tris-HCl pH 7.5, 50 mM NaCl, 1 mM DTT, 4% glycerol, room temperature, 30 min; GST-TFs on glutathione beads, 16-mer random dsDNA library, 0.1% formaldehyde crosslink after washing; high values mean tight binding
# Conditions in all cases: protein: recombinant; tags: N-terminal GST; dsDNA, one strand shown
# ELK4 = biological target: T1, ELK4 (Homo sapiens, UniProt P28324-2 1-405)
# T1 sequence: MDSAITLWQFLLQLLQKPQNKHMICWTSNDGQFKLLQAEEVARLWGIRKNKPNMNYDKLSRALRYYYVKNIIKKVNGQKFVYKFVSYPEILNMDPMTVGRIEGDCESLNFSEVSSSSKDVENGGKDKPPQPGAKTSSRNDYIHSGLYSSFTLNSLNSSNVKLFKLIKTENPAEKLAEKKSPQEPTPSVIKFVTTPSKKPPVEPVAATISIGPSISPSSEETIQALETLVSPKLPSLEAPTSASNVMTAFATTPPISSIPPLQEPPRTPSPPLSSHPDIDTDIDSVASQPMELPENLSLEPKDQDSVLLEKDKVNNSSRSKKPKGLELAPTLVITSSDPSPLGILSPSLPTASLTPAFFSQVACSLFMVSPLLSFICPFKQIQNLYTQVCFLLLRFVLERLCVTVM
# Summary of the method: (§1)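 GST fusions of human transcription factors were expressed in yeast and captured with glutathione beads. Once given DNA barcodes and pooled alongside a tag-only sample, they were incubated for 30 min at room temperature with 200 nmole of a random double-stranded 16-mer DNA library in Tris/NaCl/DTT/glycerol buffer, then washed, crosslinked (0.1% formaldehyde), proximity-ligated, PCR-amplified and sequenced on an Illumina NextSeq500. The binding signal of each hexamer is its read frequency for a factor divided by its frequency for the tag-only sample.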
# ELF3 = biological target: T2, ELF3 (Homo sapiens, UniProt P78545 1-371)
# T2 sequence: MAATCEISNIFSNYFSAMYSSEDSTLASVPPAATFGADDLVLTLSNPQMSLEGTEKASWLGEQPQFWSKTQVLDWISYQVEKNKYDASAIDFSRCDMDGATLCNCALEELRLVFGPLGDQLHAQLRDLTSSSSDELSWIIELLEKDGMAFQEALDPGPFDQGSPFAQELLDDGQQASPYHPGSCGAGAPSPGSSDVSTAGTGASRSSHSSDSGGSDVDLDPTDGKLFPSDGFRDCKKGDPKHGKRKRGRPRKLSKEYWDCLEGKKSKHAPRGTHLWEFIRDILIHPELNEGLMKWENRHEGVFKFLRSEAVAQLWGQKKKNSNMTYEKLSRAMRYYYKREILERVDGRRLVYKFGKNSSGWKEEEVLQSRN
# Summary of the method: as §1
# ETV1 = ETV1 (Homo sapiens, UniProt P50549 1-477)
# ETV1, sequence (P50549 whole entry): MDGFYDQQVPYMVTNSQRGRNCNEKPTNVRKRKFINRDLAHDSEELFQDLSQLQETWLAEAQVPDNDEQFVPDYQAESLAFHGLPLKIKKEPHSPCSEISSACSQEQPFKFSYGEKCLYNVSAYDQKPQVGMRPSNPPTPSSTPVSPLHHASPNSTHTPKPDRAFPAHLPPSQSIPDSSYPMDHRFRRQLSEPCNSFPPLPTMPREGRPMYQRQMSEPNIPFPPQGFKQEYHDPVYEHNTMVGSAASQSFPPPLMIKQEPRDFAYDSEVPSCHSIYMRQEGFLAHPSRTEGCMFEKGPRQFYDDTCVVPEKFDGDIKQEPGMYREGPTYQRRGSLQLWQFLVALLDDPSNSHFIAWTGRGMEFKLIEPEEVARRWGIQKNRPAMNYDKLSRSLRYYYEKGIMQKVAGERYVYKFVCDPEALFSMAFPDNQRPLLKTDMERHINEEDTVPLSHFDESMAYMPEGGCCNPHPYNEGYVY
# Summary of the method: as §1
# ERF = biological target: T3, ERF (Homo sapiens, UniProt P50548 1-548)
# T3 sequence: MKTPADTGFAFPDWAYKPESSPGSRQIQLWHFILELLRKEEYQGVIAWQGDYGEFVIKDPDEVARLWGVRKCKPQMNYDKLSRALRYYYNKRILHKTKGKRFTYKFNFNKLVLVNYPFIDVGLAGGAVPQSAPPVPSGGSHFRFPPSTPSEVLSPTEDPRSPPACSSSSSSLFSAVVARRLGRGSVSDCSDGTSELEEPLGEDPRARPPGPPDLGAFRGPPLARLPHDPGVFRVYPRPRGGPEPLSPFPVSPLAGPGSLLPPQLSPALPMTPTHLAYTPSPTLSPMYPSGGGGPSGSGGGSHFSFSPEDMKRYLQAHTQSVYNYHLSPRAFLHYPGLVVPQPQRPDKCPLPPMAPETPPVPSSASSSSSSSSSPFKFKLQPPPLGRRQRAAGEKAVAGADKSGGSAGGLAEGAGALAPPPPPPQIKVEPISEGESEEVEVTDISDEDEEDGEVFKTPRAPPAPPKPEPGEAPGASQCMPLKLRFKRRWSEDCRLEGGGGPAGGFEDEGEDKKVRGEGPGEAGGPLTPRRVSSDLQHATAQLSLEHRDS
# Summary of the method: as §1
# ETV3L = biological target: T4, ETV3L (Homo sapiens, UniProt Q6ZN32 1-361)
# T4 sequence: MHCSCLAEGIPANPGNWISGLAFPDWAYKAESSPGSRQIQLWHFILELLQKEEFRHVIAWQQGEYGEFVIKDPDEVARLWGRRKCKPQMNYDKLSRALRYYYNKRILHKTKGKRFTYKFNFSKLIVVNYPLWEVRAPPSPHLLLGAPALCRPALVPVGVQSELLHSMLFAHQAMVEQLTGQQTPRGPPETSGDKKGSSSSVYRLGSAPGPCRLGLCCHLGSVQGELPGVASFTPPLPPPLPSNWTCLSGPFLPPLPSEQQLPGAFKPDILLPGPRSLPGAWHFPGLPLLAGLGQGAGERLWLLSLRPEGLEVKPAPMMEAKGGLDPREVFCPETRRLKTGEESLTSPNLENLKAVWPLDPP
# Summary of the method: as §1
# ETS2 = biological target: T5, ETS2 (Homo sapiens, UniProt P15036 1-469)
# T5 sequence: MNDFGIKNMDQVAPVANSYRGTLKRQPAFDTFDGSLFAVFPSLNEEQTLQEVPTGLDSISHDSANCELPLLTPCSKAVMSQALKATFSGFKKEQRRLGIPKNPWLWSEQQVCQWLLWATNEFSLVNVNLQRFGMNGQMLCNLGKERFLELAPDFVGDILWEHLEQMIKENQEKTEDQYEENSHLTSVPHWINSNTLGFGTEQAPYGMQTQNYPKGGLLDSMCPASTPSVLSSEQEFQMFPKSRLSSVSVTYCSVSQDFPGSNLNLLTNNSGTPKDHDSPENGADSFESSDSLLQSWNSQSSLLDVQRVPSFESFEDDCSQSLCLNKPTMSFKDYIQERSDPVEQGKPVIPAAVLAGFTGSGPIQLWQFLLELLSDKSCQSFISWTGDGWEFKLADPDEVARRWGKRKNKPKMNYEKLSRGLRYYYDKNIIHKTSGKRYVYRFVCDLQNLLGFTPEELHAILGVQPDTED
# Summary of the method: as §1
# SPDEF = biological target: T6, SPDEF (Homo sapiens, UniProt O95238 1-335)
# T6 sequence: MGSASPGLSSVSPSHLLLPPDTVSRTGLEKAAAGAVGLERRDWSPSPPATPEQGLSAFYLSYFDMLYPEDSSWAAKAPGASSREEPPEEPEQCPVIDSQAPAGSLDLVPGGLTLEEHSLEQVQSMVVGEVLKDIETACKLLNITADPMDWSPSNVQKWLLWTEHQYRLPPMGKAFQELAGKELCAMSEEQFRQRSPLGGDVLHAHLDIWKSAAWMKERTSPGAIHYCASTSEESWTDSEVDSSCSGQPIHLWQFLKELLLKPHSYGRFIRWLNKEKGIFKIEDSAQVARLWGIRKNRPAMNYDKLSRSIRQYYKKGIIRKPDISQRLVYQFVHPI
# Summary of the method: as §1
# ETV7 = biological target: T7, ETV7 (Homo sapiens, UniProt Q9Y603 1-341)
# T7 sequence: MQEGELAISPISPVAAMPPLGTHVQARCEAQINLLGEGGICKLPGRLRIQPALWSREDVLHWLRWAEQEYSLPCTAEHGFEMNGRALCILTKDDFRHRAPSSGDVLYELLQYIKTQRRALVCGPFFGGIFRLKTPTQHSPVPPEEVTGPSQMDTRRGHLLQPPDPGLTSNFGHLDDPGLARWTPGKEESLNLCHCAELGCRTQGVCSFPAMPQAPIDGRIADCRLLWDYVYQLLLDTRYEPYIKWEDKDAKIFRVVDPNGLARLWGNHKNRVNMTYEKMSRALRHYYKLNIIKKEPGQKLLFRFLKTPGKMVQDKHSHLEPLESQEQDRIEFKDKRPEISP
# Summary of the method: as §1
# ETV3 = biological target: T8, ETV3 (Homo sapiens, UniProt P41162-2 1-143)
# T8 sequence: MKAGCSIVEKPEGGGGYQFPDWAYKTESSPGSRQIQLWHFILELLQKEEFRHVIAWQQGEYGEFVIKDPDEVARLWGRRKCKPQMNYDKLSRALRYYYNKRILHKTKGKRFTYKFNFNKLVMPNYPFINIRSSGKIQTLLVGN
# Summary of the method: as §1
# ETV6 = ETV6 (Homo sapiens, UniProt P41212 1-452)
# ETV6, sequence (P41212 whole entry): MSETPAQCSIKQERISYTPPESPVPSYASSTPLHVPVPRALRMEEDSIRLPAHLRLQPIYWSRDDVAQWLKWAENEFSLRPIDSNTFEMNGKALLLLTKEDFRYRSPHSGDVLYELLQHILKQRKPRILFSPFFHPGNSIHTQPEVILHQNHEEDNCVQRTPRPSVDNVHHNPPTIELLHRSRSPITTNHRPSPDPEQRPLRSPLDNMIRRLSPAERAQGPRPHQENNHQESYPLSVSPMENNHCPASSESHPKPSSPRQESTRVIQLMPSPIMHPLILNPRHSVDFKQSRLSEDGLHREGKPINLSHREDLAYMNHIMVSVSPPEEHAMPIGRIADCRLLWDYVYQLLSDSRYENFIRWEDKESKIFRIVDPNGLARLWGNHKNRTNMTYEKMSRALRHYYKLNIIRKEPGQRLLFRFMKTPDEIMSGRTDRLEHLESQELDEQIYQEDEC
# Summary of the method: as §1
sequence,measurement,setting,value
GTGCAT,binding signal,ELK4,"1.08 fold enrichment (6-mer frequency, TF over GST control)"
same,binding signal,ELF3,"1.03 fold enrichment (6-mer frequency, TF over GST control)"
same,binding signal,ETV1,"1.05 fold enrichment (6-mer frequency, TF over GST control)"
same,binding signal,ERF,"1.18 fold enrichment (6-mer frequency, TF over GST control)"
same,binding signal,ETV3L,"1.04 fold enrichment (6-mer frequency, TF over GST control)"
same,binding signal,ETS2,"1.1 fold enrichment (6-mer frequency, TF over GST control)"
same,binding signal,SPDEF,"1.17 fold enrichment (6-mer frequency, TF over GST control)"
same,binding signal,ETV7,"1.12 fold enrichment (6-mer frequency, TF over GST control)"
same,binding signal,ETV3,"1 fold enrichment (6-mer frequency, TF over GST control)"
same,binding signal,ETV6,"1.14 fold enrichment (6-mer frequency, TF over GST control)"
